Results on 93 compounds are retold here after PubChem BioAssay AID463173 (ICCB-Longwood Screening Facility, Harvard Medical School, 2010).

In all, about 52,000 compounds went through this assay and about 1,700 (3.3%) were called active. This is one part of a sample in which actives are shown more often than they occur. No stated cut-off is given here; in the data, active means survival mostly below about 52% (no sharp cut-off); inactive means mostly above about 56%.

In the assay the test system is Wild type. Put plainly: growth inhibition of S. aureus wild type versus tarO mutant, primary screen, teichoic acid synthesis inhibitors, RN4220, OD600 (AID 463173). Conditions: S. aureus RN4220 wild type/DeltatarO growth, OD600, 18 h, stronger effect = lower value, screened at 18.75 µg/mL (by protocol).
On to `COc1ccc(OC)c(CNCc2c(C(=O)O)n(Cc3ccccc3)c3cc(OC)ccc23)c1`, for which the survival is 84% (inactive).

On to `CSc1ncc(C(=O)NCc2cccc(C)c2)c(-c2ccccc2)n1`, for which the survival was 65% (inactive).

As to `Cc1ccc(C)c(N2CCN(C(=O)NC3CCCCC3)CC2)c1`, the survival is 103% (inactive).

Take `COc1ccc(NC(=O)c2cc(C)nc3c2c(C)nn3-c2cccc(Cl)c2C)c(OC)c1`: the survival was 85% (inactive).

As to `COc1ccc(C)cc1NC(=O)N(C(C)C)C1CCN(C(C)=O)CC1`, the survival was 85% (inactive).

In the case of `O=C(NCc1ccccc1)c1ccc(NC(=O)c2nsc3ccccc23)cc1`, the survival is 55% (inactive).

Regarding `O=C(NC1CC(=O)N(c2ccc(Cl)cc2)C1)c1ccc(S(=O)(=O)N2CCCC2)cc1` (stereo not drawn), the survival was 127% (inactive).

As for `Cc1nnc(SCC(=O)N(C2CCCCC2)C2CCCCC2)[nH]c1=O`, the survival was 117% (inactive).

For `CCOc1cc(CNc2ccc(O)cc2)cc(Br)c1OCc1ccccc1`, the survival is -5% (active).

On to `CCOC(=O)c1cccc(Nc2c3c(nc4ccccc24)CCC3)c1`, for which the survival was 73% (inactive).

Regarding `Cc1cccn2c(=O)c(C(=O)NCCc3ccc(Cl)cc3)cnc12`, the survival was 77% (inactive).

As to `c1ccc(-c2nc(N3CCCCC3)c3ccccc3n2)cc1`, the survival was 130% (inactive).

As for `COc1cc(SC)ccc1C(=O)N1CCn2c3c(c4cc(C)ccc42)CCCC31` (stereo not drawn), the survival is 85% (inactive).

As to `CCn1c(C(=O)Nc2ccccc2C(=O)OC)cc2sc(Cl)cc21`, the survival is 43% (inactive).

On to `O=C(Cn1ccc2cc(S(=O)(=O)N3CCCCC3)ccc21)NCCc1ccccc1Cl`, for which the survival is -6% (active).

For the compound `CCOC(=O)c1nnn(-c2nn3nnnc3c3ccccc23)c1C`, the survival was 101% (inactive).

On to `COc1cc2c(cc1NC(=O)COc1cc(C)cc(C)c1)oc1ccccc12`, for which the survival is 75% (inactive).

Consider `CCCCS(=O)(=O)c1oc(-c2cccs2)nc1S(=O)(=O)c1ccc(F)cc1`, for which the survival is 82% (inactive).

With `Cc1nn(C)c(C)c1CCNC(=O)Nc1cccc(Cl)c1C`, the survival is 63% (inactive).

Consider `CC1=C(C(=O)OCC2CCCCC2)C(c2cccc(Cl)c2Cl)CC(=O)N1` (stereo not drawn), for which the survival is 76% (inactive).

As for `COc1ccc(C(CC(=O)Nc2cc(Cl)c(OC)cc2OC)N2Cc3ccccc3C2=O)cc1` (stereo not drawn), the survival is -3% (active).

In the case of `O=C(NCC(c1cccs1)S(=O)(=O)c1cccs1)c1c(F)cccc1F` (stereo not drawn), the survival was 71% (inactive).

Regarding `O=C(NCCc1ccccc1)c1ccc2c(c1)CCN2S(=O)(=O)c1ccc(Cl)cc1`, the survival is 114% (inactive).

As to `COc1ccc2[nH]c(=O)c(CN(CCCN3CCOCC3)C(=O)Nc3ccccc3)cc2c1`, the survival is 102% (inactive).

Consider `COc1cccc(-c2nnc(SCC(=O)N3CCc4ccccc43)o2)c1`, for which the survival was 69% (inactive).

Regarding `O=C(Nc1ccccc1C(F)(F)F)C1CCN(S(=O)(=O)c2ccccc2)CC1`, the survival is 72% (inactive).

For `CCOC(=O)c1cc(S(=O)(=O)Nc2cc(F)ccc2C)[nH]n1`, the survival was 75% (inactive).

With `COC(=O)c1c(NC(=O)COc2c(C)ccc(C)c2C)sc2c1CCC(C)C2` (stereo not drawn), the survival is 11% (active).

With `CCOc1ccc(CCNC(=O)c2cn(-c3cccc(OC)c3)c(=O)c3ccccc23)cc1`, the survival was 87% (inactive).

Consider `O=C(/C=C/c1ccc(Cl)cc1)N1CCC(c2nc3ccccc3o2)CC1`, for which the survival was 120% (inactive).

Consider `Cc1ccc(-c2onc(C)c2C)cc1S(=O)(=O)NCc1ccc(N(C)C)cc1`, for which the survival is -4% (active).

With `CCOc1ccc(S(=O)(=O)N(C(C)=O)c2ccc3oc(C)c(C(=O)OC)c3c2)cc1`, the survival is 130% (inactive).

As to `Fc1ccc(Br)cc1C1C=C(c2ccc(Br)cc2)Nc2nnnn21` (stereo not drawn), the survival is 81% (inactive).

In the case of `CCOc1ccc(-c2nn(-c3ccc(F)cc3)c3c2cnc2ccc(F)cc23)cc1`, the survival is 86% (inactive).

For the compound `Cc1ccc(Cn2c(=O)c3ccccc3n3c(-c4ccccc4)nnc23)cc1`, the survival was 91% (inactive).

For the compound `CCOc1ccc(N=C(c2ccccc2)N2CCOCC2)cc1`, the survival is 99% (inactive).

For `CCc1ccc(-n2c(SCc3ccccc3F)nc3[nH]ncc3c2=O)cc1`, the survival is 93% (inactive).

On to `COc1cccc(-n2c(SCC(=O)c3ccc(Cl)cc3)nc3c([nH]c4ccccc43)c2=O)c1`, for which the survival is 45% (inactive).

On to `COc1ccc(/C=C/c2nc(-c3ccccc3O)n(-c3ccccc3)n2)cc1OC`, for which the survival is 8% (active).

Take `Clc1ccc(OCc2nc3ccccc3n2Cc2ccccc2)c(Cl)c1`: the survival was 7% (active).

`CCc1cccc(NC(=O)CNS(=O)(=O)c2ccc3nc(C)sc3c2)c1`: the survival is 72% (inactive).

As for `COc1cccc(C(=O)Nc2cccc(C(=O)OCc3cc(=O)n4c(C)csc4n3)c2)c1`, the survival is 133% (inactive).

As for `O=C(Nc1ccc(Cl)cc1C(F)(F)F)c1cc(S(=O)(=O)NCc2ccccc2)ccc1F`, the survival was 134% (inactive).

With `CC1=C(C(=O)Nc2cc(Cl)ccc2C)C(c2sccc2C)n2ncnc2N1` (stereo not drawn), the survival is 47% (inactive).

For `COc1ccc(OC)c(NC(=O)CSc2nc3ccccc3nc2N2CCCCC2)c1`, the survival was -10% (active).

As for `CCOc1ccc(N(CC)C(=O)c2cc3c(s2)-c2ccccc2OC3)cc1`, the survival was 88% (inactive).

Turning to `COc1ccc(/C=C/c2noc(-c3ccccc3O)n2)cc1OC`, the survival is 136% (inactive).

With `Cc1ccc(N(C)C(=O)c2noc3c2CCCCC3)cc1C`, the survival is 73% (inactive).

Turning to `CC(C)(C)OC(=O)N1CCC(c2c(C(=O)NCc3cccc(Cl)c3)cnn2-c2ccc(F)cc2)CC1`, the survival is 78% (inactive).

For the compound `CCSc1oc(-c2ccc(F)cc2)nc1S(=O)(=O)c1ccc(C)cc1`, the survival was 41% (inactive).

As to `CCOC(=O)c1c(S(=O)(=O)N2CCC(C(=O)Nc3cccc(C#N)c3)CC2)c(C)n(C)c1C`, the survival is 115% (inactive).

As to `CCOC(=O)C(C)Sc1nc(-c2ccccc2Cl)cc(-c2ccccc2)c1C#N` (stereo not drawn), the survival is 79% (inactive).

Take `O=C(/C=C/c1cn(CC(O)CN2CCc3ccccc32)c2ccccc12)c1ccc(Br)cc1` (stereo not drawn): the survival was 70% (inactive).

`CCOc1ccc(CNC(=O)c2ccccc2NC(=O)c2nsc3ccccc23)cc1`: the survival is -6% (active).

Regarding `Cc1ccc(CSc2nc3ccsc3c(=O)n2CCC(C)C)cc1`, the survival is -6% (active).

With `CCOc1ccc(CC(=O)NCCc2csc(-c3ccc(C(F)(F)F)cc3)n2)cc1`, the survival is 90% (inactive).

On to `Cc1ccc(-n2ncc(C(=O)NCc3ccccn3)c2C2CCN(C(=O)OC(C)(C)C)CC2)c(C)c1`, for which the survival was 45% (inactive).

As for `Cc1ccc(Cn2cnc3nc4c(cc3c2=O)CC(C)CC4)cc1` (stereo not drawn), the survival was -3% (active).

On to `Cc1ccc(NC(=O)c2ccc(-c3cccc(Cl)c3C)o2)cc1`, for which the survival is 1% (active).

On to `Cc1ccccc1Nc1nc(N)c(C(=O)c2ccccc2Cl)s1`, for which the survival was 101% (inactive).

Take `CCCn1c2ccccc2c2cnn(CC(=O)NCC3CCN(Cc4ccc(F)cc4)CC3)c(=O)c21`: the survival is 74% (inactive).

On to `COc1ccc(NC(=O)c2c(C(=O)Nc3ccccc3)sc3nc(C)cc(=O)n23)cc1`, for which the survival was 93% (inactive).

`CCS(=O)(=O)N1CC(=O)N(c2cc(C)ccc2C)C(C)(C(=O)NC2CCCCC2)C1` (stereo not drawn): the survival was 59% (inactive).

For the compound `CCC(=O)Nc1nnc(SCCOC)s1`, the survival is 120% (inactive).

Consider `Cc1ccc(N2C(=O)CSC23C(=O)N(CC(=O)Nc2ccc(C(C)C)cc2)c2ccccc23)cc1C` (stereo not drawn), for which the survival is 80% (inactive).

On to `Cc1ccc(NC(=O)C(CC(C)C)N2Cc3ccccc3C2=O)cc1F` (stereo not drawn), for which the survival was -6% (active).

With `Cn1c(C(=O)NCc2ccc(F)cc2)cc2cc(S(=O)(=O)N3CCCCC3)ccc21`, the survival was 131% (inactive).

Consider `COc1ccc(-n2nnc(-c3nc(-c4cccs4)no3)c2N)cc1OC`, for which the survival is 100% (inactive).

With `CC1CCN(C(=O)Cn2cc(SCC(=O)NCc3ccccc3)c3ccccc32)CC1`, the survival is 86% (inactive).

With `CCOC(=O)Cn1c(=O)n(CC2CCCO2)c2nc(-c3cccc(C)c3)nc(C(N)=O)c21` (stereo not drawn), the survival was 55% (inactive).

Consider `CCOc1ccc(-c2nonc2NC(=O)c2oc3c(C)c(C)ccc3c2C)cc1OCC`, for which the survival is 82% (inactive).

In the case of `Cc1ccc(C)c(S(=O)(=O)NCC(c2ccc(N(C)C)cc2)N2CCOCC2)c1` (stereo not drawn), the survival was 73% (inactive).

As for `COc1ccc(CCC(=O)NC2CC(=O)N(c3ccc(OC)cc3)C2)cc1` (stereo not drawn), the survival was 79% (inactive).

`Cc1ccc(N2CCN(c3cc(C)nc4c(-c5ccc(Cl)cc5)c(C)nn34)CC2C)cc1` (stereo not drawn): the survival was 14% (active).

As to `COc1ccc(C)cc1NS(=O)(=O)c1c(C(=O)N2CCC(C)CC2)c(C)n(C)c1C`, the survival is 85% (inactive).

As for `Cc1cc(C)cc(OCCn2c(C3CC(=O)N(c4ccccc4Cl)C3)nc3ccccc32)c1` (stereo not drawn), the survival is 97% (inactive).

For the compound `COc1ccc(C2=NS(=O)(=O)N(C)C(C(=O)NCc3ccccc3)=C2)cc1OC`, the survival was 102% (inactive).

Regarding `Cc1ccc2c(c1)c1c(c(=O)n(-c3ccccc3)c(=O)n1CC(=O)NCC1CCCO1)n2C` (stereo not drawn), the survival was 72% (inactive).

In the case of `CCc1ccccc1NC(=O)c1cc2sc(Cl)cc2n1CC`, the survival was 90% (inactive).

As for `COCCCNC(=O)c1cc(-c2cccnc2)nc2ccccc12`, the survival was 118% (inactive).

With `CC(=O)c1ccc(NC(=O)CCn2nc(C)c(S(=O)(=O)N3CCC(C)CC3)c2C)cc1`, the survival was -6% (active).

Turning to `Cc1ccc2c(c1)sc1nc(=O)n(-c3cccc(Cl)c3)c(=O)n12`, the survival is 70% (inactive).

As to `COc1ccc(Cl)cc1NC(=O)NCCn1c(=O)oc2ccc(C)cc21`, the survival is 62% (inactive).

For `CCOC(=O)c1cc2oc(C)cc2n1CC(=O)NC1CC1`, the survival is 94% (inactive).

For `CCc1ccc(NC(=O)C(CC)n2nnc(C(=O)OC)c2C(=O)OC)cc1` (stereo not drawn), the survival was -1% (active).

On to `O=[N+]([O-])c1cc(-c2nc(-c3ccccc3)no2)ccc1NCC1CCCO1` (stereo not drawn), for which the survival is 86% (inactive).

Regarding `COc1cccc(Nc2nc3ccc(C)cc3nc2-n2nc(C)cc2C)c1`, the survival is 82% (inactive).

`Cc1ccc(Sc2c(C)nn(C(=O)COc3ccc(F)cc3)c2C)cc1`: the survival is 85% (inactive).

For the compound `Cc1ccc(CCNC(=O)c2c(C)oc3nc(C)nc(N4CCOCC4)c23)cc1`, the survival is 124% (inactive).

Consider `Cc1cc2ncn(CCC(=O)Nc3ccccc3F)c2cc1C`, for which the survival was 105% (inactive).

In the case of `Cn1c(-c2ccccc2)nc2cc(N)ccc21`, the survival was 105% (inactive).

Turning to `CN1CCN(CCCNC(=O)c2cnn(-c3ccc(F)cc3)c2-n2cccc2)CC1`, the survival was 84% (inactive).

In the case of `COC(=O)CSc1nc(-c2ccccc2)cc(C(F)(F)F)n1`, the survival is 111% (inactive).
